Test results from PubChem BioAssay (NCATS).
Values joined by “and” are separate entries in the source; they are usually repeats but may differ in a detail not shown here. Equal values may be shown once. Records with an inconclusive call do not appear. Active and inactive are the calls of the source. Calls follow the shape of the dose curve; as a rule, active = well fitted curve in the direction sought with a large enough effect; inconclusive = small, poorly fitted or top-dose-only effect, or another doubt; inactive = no such curve, though single readings can be large; an effect the other way counts as inactive or inconclusive.

How the values were obtained:
[1] = test system: Zika virus NS2B-NS3 protease (unlinked complex); assay: Primary screen GU Rhodamine qHTS for Zika virus inhibitors: Unlinked NS2B-NS3 protease assay (AID 1347159); conditions: Recombinant ZIKV NS2B-NS3 protease, Rhodamine110 substrate fluorescence; series mostly up to 107 µM; also: nearly all actives have a fitted effect of over 60% in size; also: potency is read from the fitted curve at half-maximal effect
Method in brief: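 A qHTS format was used, with compound concentrations ranging up to 114 microM. Each compound was preincubated with 25 nM NS2B-NS3 protease, and the substrate was then added at 1.5 microM. Curves were fitted with a 4-parameter Hill model.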

[2] = test system: Zika virus NS2B-NS3 protease (linked construct); assay: Primary screen NINDS Rhodamine qHTS for Zika virus inhibitors (AID 1347160); conditions: purified NS2B-NS3 protease, Rhodamine110 substrate fluorescence; series mostly up to 57.1 µM; also: nearly all actives have a fitted effect of over 55% in size; also: potency is read from the fitted curve at half-maximal effect
Method in brief: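 Kinetic fluorescence (Ex 480 nm, Em 540 nm) over 15 min with 1.5 microM Rhodamine110 peptide and 25 nM linked protease.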

[3] = molecular target: Calcium and integrin-binding protein 1 (Homo sapiens) (UniProt Q99828); assay: Primary qHTS for Identification of Calcium Integrin Binding Protein 1 (CIB1) Competitor (AID 1508620); conditions: CIB1-GST / FITC-alphaIIb peptide fluorescence polarization; series mostly up to 114 µM;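 also: GST tagged CIB1 binding a fluorescein labelled alphaIIb integrin peptide tracer; top concentration of the series differs between compounds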
Calcium and integrin-binding protein 1 (Homo sapiens), sequence (Q99828 whole entry, looked up): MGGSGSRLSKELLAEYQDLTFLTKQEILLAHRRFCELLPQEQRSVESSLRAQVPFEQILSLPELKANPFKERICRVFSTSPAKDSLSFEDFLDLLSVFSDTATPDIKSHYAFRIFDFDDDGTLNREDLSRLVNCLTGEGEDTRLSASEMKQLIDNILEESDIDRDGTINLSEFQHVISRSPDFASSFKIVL
Method in brief: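 CIB1-GST (1 uM final) and compound incubated 15 min at room temperature before adding FITC-alphaIIb peptide tracer (100 nM final). Competition for binding read by fluorescence polarization (ex 480, em 540) after another 15 min at room temperature.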

[4] = Primary qHTS for inhibitors of nuclear receptor binding SET domain protein 2 (NSD2) in an isogenic RCH-ACV NSD2 p.E1099K mutant (9B) (AID 1645876); conditions: RCH-ACV NSD2 E1099K (9B) viability, CellTiter-Glo, 72 h; series mostly up to 44.9 µM; also: nearly all actives have a fitted effect of over 70% in size; also: potency is read from the fitted curve at half-maximal effect
[5] = Primary qHTS for inhibitors of nuclear receptor binding SET domain protein 2 (NSD2) in an RCH-ACV wild type WT cells (2C) (AID 1645877); conditions: RCH-ACV (leukaemia line) NSD2 WT (2C) viability, CellTiter-Glo, 72 h; series mostly up to 44.9 µM; also: potency is read from the fitted curve at half-maximal effect; nearly all actives have a fitted effect of over 70% in size
[6] = molecular target: Glutathione peroxidase 1 (Homo sapiens) (UniProt P07203); assay: Primary qHTS Assay for Inhibitors of Recombinant Selenoprotein Glutathione Peroxidase 1 (GPX1) (AID 1845191); conditions: recombinant GPX1, GR-coupled NADPH fluorescence, 15 min; series mostly up to 48.8 µM; also: nearly all actives have a fitted effect of over 65% in size
Glutathione peroxidase 1 (Homo sapiens), sequence (P07203 whole entry, looked up): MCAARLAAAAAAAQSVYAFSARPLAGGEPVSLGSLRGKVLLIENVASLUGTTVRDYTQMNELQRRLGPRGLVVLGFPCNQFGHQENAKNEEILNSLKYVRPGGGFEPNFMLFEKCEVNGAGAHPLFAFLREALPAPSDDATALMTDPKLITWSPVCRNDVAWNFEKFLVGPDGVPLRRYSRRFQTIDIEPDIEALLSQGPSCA
Method in brief: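 10 nM GPX1 + cpd, 30 min RT; start w/ 1 mM GSH, 0.5 mM cumene hydroperoxide, 0.5 mM NADPH, 100 nM GR, 0.01% BSA; buffer 50 mM Tris-HCl pH 7.5, 2 mM EDTA, 150 mM NaCl; Fl 340/450, 0 & 15 min.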

[7] = molecular target: Phospholipid hydroperoxide glutathione peroxidase GPX4 (Homo sapiens) (UniProt P36969); assay: Primary qHTS Assay for Inhibitors of Recombinant Selenoprotein Glutathione Peroxidase 4 (GPX4) (AID 1845192); conditions: recombinant GPX4, GR-coupled NADPH fluorescence, 15 min; series mostly up to 50 µM; also: nearly all actives have a fitted effect of over 65% in size; also: potency is read from the fitted curve at half-maximal effect
Phospholipid hydroperoxide glutathione peroxidase GPX4 (Homo sapiens), sequence (P36969 whole entry, looked up): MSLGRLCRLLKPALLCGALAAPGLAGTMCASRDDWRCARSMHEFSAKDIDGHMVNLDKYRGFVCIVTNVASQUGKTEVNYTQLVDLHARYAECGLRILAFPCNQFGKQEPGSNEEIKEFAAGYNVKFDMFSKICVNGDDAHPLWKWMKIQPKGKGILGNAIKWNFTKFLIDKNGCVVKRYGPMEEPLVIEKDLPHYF
Method in brief: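 NADPH consumption, followed by fluorescence at 340/450 nm between 0 and 15 min, reports GPX4 activity via coupled glutathione reductase (100 nM). Enzyme 200 nM was pre-exposed to compound 30 min; 0.5 mM cumene hydroperoxide and 1 mM GSH served as substrates.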

[8] = molecular target: Luciferin 4-monooxygenase (Photinus pyralis) (UniProt P08659); assay: Primary firefly luciferase (FLuc) qHTS assay for identification of artifact compounds. (AID 1845220); conditions: purified firefly luciferase, luminescence, 5 min; series mostly up to 54.1 µM; also: nearly all actives have a fitted effect of over 60% in size; also: potency is read from the fitted curve at half-maximal effect
Method in brief: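 FLuc 10 nM; luciferin 10 uM; ATP 10 uM; Tris-acetate pH 7.6, Mg-acetate 10 mM; 15 min RT preincubation; 5 min reaction; luminescence.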

[9] = Primary fluorescence-based thiol-reactive (MSTI) qHTS assay for identification of artifact compounds. (AID 1845221); conditions: MSTI thiol-reactivity probe, 1 h; series mostly up to 53.8 µM; also: nearly all actives have a fitted effect of over 65% in size; also: potency is read from the fitted curve at half-maximal effect
Method in brief: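 One-hour, room-temperature, dark incubation of compound with 4 uM MSTI in PBS (pH 7.4, 2% DMSO) precedes a fluorescence read at 525 nm excitation, 598 nm emission; Hill-equation fitting yields concentration-response values.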

[10] = test system: Nanoluciferase (engineered Oplophorus gracilirostris luciferase); assay: Primary Nanoluciferase (NLuc) qHTS assay for identification of artifact compounds. (AID 1845222); conditions: NLuc-conditioned medium, Nano-Glo luminescence, 5 min; series mostly up to 54.1 µM;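 also: NLuc secreted into diluted conditioned medium of S16 cells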
Method in brief: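 NLuc from S16 cell medium (1:55) plus test compounds, 15 min, room temperature. Luminescence after Nano-Glo (1:100) addition, 5 min.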

C33A = assay: Primary qHTS to identify gynecologic anti-cancer compounds using libraries of approved drugs and bioactive compounds (AID 1345084); conditions: Gynecologic cancer cell panel viability, ATPlite luminescence, 48 h; series mostly up to 57.5 µM; also: nearly all actives have a fitted effect of over 55% in size; also: potency is read from the fitted curve at half-maximal effect
Method in brief: (§1)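 In this quantitative HTS, cell killing is estimated from loss of ATP-dependent luciferase light. Cells see five compound concentrations over a 48 h exposure.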

CASKI = assay: as above; conditions: Gynecologic cancer cell panel viability, ATPlite luminescence, 48 h; series mostly up to 57.5 µM
Method in brief: as §1

Es-2 = assay: as above; conditions: Gynecologic cancer cell panel viability, ATPlite luminescence, 48 h; series mostly up to 57.5 µM
Method in brief: as §1

HeLa = assay: as above; conditions: Gynecologic cancer cell panel viability, ATPlite luminescence, 48 h; series mostly up to 57.5 µM
Method in brief: as §1

Hek293T = assay: as above; conditions: Gynecologic cancer cell panel viability, ATPlite luminescence, 48 h, control line for the selectivity index; series mostly up to 57.5 µM
Method in brief: as §1

JEG-3 = assay: as above; conditions: Gynecologic cancer cell panel viability, ATPlite luminescence, 48 h; series mostly up to 57.5 µM
Method in brief: as §1

OV90 = assay: as above; conditions: Gynecologic cancer cell panel viability, ATPlite luminescence, 48 h; series mostly up to 57.5 µM
Method in brief: as §1

Tov-21-G = assay: as above; conditions: Gynecologic cancer cell panel viability, ATPlite luminescence, 48 h; series mostly up to 57.5 µM
Method in brief: as §1

Tov112D = assay: as above; conditions: Gynecologic cancer cell panel viability, ATPlite luminescence, 48 h; series mostly up to 57.5 µM
Method in brief: as §1

PA-1 = assay: as above; conditions: Gynecologic cancer cell panel viability, ATPlite luminescence, 48 h; series mostly up to 57.5 µM
Method in brief: as §1

Measured: Potency

CC(C)N(CCCNC(=O)Nc1ccc(C(C)(C)C)cc1)C[C@H]1O[C@@H](n2cc(Br)c3c(N)ncnc32)[C@H](O)[C@@H]1O
active: [4] 12.9 µM and 16.6 µM | [5] 12.9 µM and 14.8 µM
not listed: PA-1
inactive: all other assays above

Cc1ccc(C2(COC(=O)C(C)C)CO2)c(OC(=O)C(C)C)c1 (configuration not stated)
not listed: [4] | [5]
inactive: all other assays above

Cn1nccc1Nc1nccc(-c2ccn([C@H](CO)c3ccc(Cl)c(F)c3)c(=O)c2)n1
active: [4] 7.28 µM and 7.42 µM | [5] 10.3 µM and 8.33 µM
not listed: [10] | HeLa | JEG-3 | OV90 | PA-1
inactive: all other assays above

C[C@@H]1COCCN1c1cc(C2(S(C)(=N)=O)CC2)nc(-c2ccnc3[nH]ccc23)n1 (some centres not stated)
inactive: [3]
active: [4] 662 nM and 3.66 µM

CCOC(=O)c1cccc(CNc2ccc(N(C)C(=O)Nc3ccccc3)cc2)c1
active: [4] 14.5 µM | [5] 14.5 µM
not listed: [9] | C33A | CASKI | Es-2 | Hek293T | OV90 | PA-1
inactive: all other assays above

COc1ccccc1NC(=O)Nc1ccc2ccccc2c1
active: [4] 25.8 µM | [5] 2.9 µM | [8] 8.49 µM
not listed: [1] | [7] | CASKI | OV90 | Tov-21-G
inactive: all other assays above

CCN1CCN(Cc2ccc(-c3cc4c(NC(C)c5ccccc5)ncnc4[nH]3)cc2)CC1 (configuration not stated)
active: [4] 4.59 µM | [5] 5.78 µM | [7] 14.3 µM | Tov-21-G 4.47 µM
not listed: [6] | CASKI | OV90 | Tov112D | PA-1
inactive: all other assays above

O=C(c1ccc(F)c(F)c1Nc1ccc(I)cc1F)N1CC(O)(C2CCCCN2)C1 (configuration not stated)
active: [4] 20.5 µM | [5] 18.3 µM | C33A 35.5 µM | CASKI 28.2 µM
not listed: Es-2 | HeLa | OV90 | Tov-21-G | Tov112D | PA-1
inactive: all other assays above

CNc1ccc([N+](=O)[O-])cc1-n1cnc(-c2ccc(C(F)(F)F)cc2)c1
not listed: [4] | [5] | [7]
inactive: all other assays above

CC1CCC2C(=CCC(O)C2(C)C)C1(C)Cc1c(O)cc(CO)c(C=O)c1O (configuration not stated)
not listed: [1] | [4] | [5] | [6]
inactive: all other assays above

CNC(=O)c1cccc2cc(Oc3ccnc4cc(OCC5(N)CC5)c(OC)cc34)ccc12
active: [4] 14.8 µM and 20.6 µM | [5] 10.5 µM and 23.1 µM
not listed: OV90 | PA-1
inactive: all other assays above

CC1CCN(C(c2ccc(F)cc2)c2ccc(C(C)C(=O)O)cc2-c2ccc(C(F)(F)F)cc2)CC1 (configuration not stated)
active: [1] 1.58 µM | [2] 3.16 µM | [4] 14.5 µM | [5] 11.5 µM
not listed: HeLa | Hek293T
inactive: all other assays above

Cc1ccc(C(=O)N2CCN(c3ccc([N+](=O)[O-])cc3)CC2)cc1Cl
active: [4] 12.9 µM | [5] 11.5 µM
inactive: all other assays above

COc1cc2ncnc(Nc3ccc(Oc4ccccc4)cc3)c2cc1OC
active: [4] 4.59 µM
inactive: [1] | [2] | [8] | [9] | [10] | C33A | JEG-3 | OV90

COc1cc([C@@H](CC(=O)O)c2ccc(C)c(CN3C[C@@H](C)Oc4ccccc4S3(=O)=O)c2)cc2nnn(C)c12
inactive: [3] | [4] | [6]

C=C1/C(=C/C=C2\CCC[C@]3(C)[C@@H]([C@H](C)/C=C/C(=O)C4CC4)CC[C@@H]23)C[C@@H](O)C[C@@H]1O
active: [4] 16.3 µM | [5] 23 µM
not listed: [1]
inactive: all other assays above

CC1(C)CC23[C@@H]4CC(=O)[C@@H]2COC(=O)[C@@H]3CC[C@H]41
active: [4] 12.9 µM | [5] 7.28 µM
not listed: [6] | [7] | Hek293T | Tov-21-G
inactive: all other assays above

N#CCC(C1CCCC1)n1cc(-c2ncnc3[nH]ccc23)cn1 (configuration not stated)
active: [4] 12.9 µM | [5] 20.5 µM
not listed: [6] | [7]
inactive: all other assays above

CCC(C)n1cc(C)c2c(C(=O)NCc3c(C)cc(C)[nH]c3=O)cc(-c3ccc(N4CCNCC4)nc3)cc21 (configuration not stated)
active: [4] 20.5 µM | [5] 14.5 µM
not listed: [6] | [7] | [9]
inactive: all other assays above

CN(CCCNC(=O)c1ccc2nc3c(c(Cl)c2c1)CCCC3)Cc1ccccc1
active: [4] 12.9 µM | [5] 8.17 µM
inactive: all other assays above

O=C(Nc1ccc(F)cc1)N1CCc2ccccc2C1c1ccc(C(F)(F)F)cc1 (configuration not stated)
active: [4] 18.3 µM | [5] 18.3 µM | [9] 0.0474 µM
inactive: all other assays above

CC/C(=C(\c1ccc(O)cc1)c1ccc(OCCNC)cc1)c1ccccc1
not listed: [3] | [4] | [5]
inactive: all other assays above

O=[N+]([O-])c1ccc(-[n+]2nc(-c3ccccc3)nn2-c2ccc(I)cc2)cc1
active: [9] 10.6 µM
not listed: [5] | [7] | [10] | OV90 | Tov-21-G
inactive: all other assays above

N#Cc1c[nH]c2c(C(=O)N3CCN(CCc4ccc(F)cc4)CC3)cccc12
not listed: [2] | [4] | [5]
inactive: all other assays above

O=C(NNc1ccccc1)c1ccncc1
not listed: [5] | Es-2 | Hek293T | Tov112D | PA-1
inactive: all other assays above

COc1cc(O)c(C(=O)CCc2ccc(O)cc2)c(O[C@@H]2O[C@H](CO)[C@@H](O)[C@H](O)[C@H]2O)c1
active: [9] 9.22 µM
not listed: [2] | [4] | [5] | Es-2 | Hek293T | PA-1
inactive: all other assays above

CCC[C@@H](NC(=O)N1C(=O)C(CC)(CC)[C@@H]1Oc1ccc(C(=O)N2CCN(C)CC2)cc1)c1ccc2c(c1)OCO2
not listed: [4] | [5] | [9]
inactive: all other assays above
